Screening results: PubChem BioAssay, National Center for Advancing Translational Sciences (NCATS)
Pf growth 96h – inhibits malaria parasite growth, 96 h; P. falciparum luciferase reporter growth, 96 h; Potency, µM (titrated, usually from 28.7 µM), for inactives: top-dose activity change, negative = inhibition, actives largely listed as inhibitors; 6.9% of 320,000 active; AID 504834; further: potency means the concentration at half of the fitted maximal effect; on the % scale 0 is the no-effect control and ±100 the full control effect
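Delayed-death screen, second-generation endpoint: infected erythrocytes, 2% hematocrit, 0.05% parasitemia final; 96 hours at 37 C, 5% CO2; luciferase detection reagent; luminescence decrease equals reduced growth.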
Shiga inhibitor – blocks Shiga toxin action in Vero cells; Vero cells, Shiga toxin protein synthesis inhibition reporter; inhibition, % at 38.7 µM; 9.2% of 290,000 active; in the data active means inhibition mostly above about 28%, no sharp cut-off; inactive means mostly below about 43%; further: 0% is about no effect
CHX counter – affects cycloheximide protein synthesis inhibition readout, counter-screen | cell reporter, cycloheximide protein synthesis inhibition counterscreen | 12% of 300,000 active | AID 2314 | max response, %; in the data active means max response mostly above about 13%, no sharp cut-off; inactive means mostly below about 14%; further: read at 38.3 µM for the half of the compounds with a filed dose; 0% is about no effect
Pf growth 48h – inhibits P. falciparum growth in the first generation, 48 h; P. falciparum luciferase growth in erythrocytes, 48 h; Potency, µM (series often up to 28.7 µM), without a hit: at the highest dose activity change, negative = inhibition, most hits filed as inhibitors; 5.9% of 310,000 active; AID 504832; further: potency means the concentration at half of the fitted maximal effect; on the % scale 0 is the no-effect control and ±100 the full control effect
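Cell-based growth assay: transgenic P. falciparum expressing firefly luciferase, cultured in red cells within RPMI 1640 containing 0.5% w/v Albumax, 24 mM bicarbonate and gentamycin. A drop in luciferase activity indicates inhibition.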
NS1 function inh – influenza NS1 inhibition | Potency, µM (doses to about 46.1 µM), for inactives: at the top dose activity, positive = more growth | 0.4% of 270,000 active | AID 2326; calls by dose curve; further: potency means the concentration at half of the fitted maximal effect; actives are rising curves; nearly all actives have a fitted effect of over 50% in size
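Growth recovery, yeast-based: influenza A NS1 expressed in S. cerevisiae causes slow growth, and suppressors are detected by OD600. The parent strain without NS1 is used as positive control.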
Numbers without * were called inactive; [ ] = remark or other dose. The list is not random: actives were taken first. Their share in the collection is about 21%. Unless noted, the call rests on the fitted dose curve; in most records, active means well fitted inhibition curve with a large enough effect; inconclusive means small, poorly fitted or top-dose-only effect, or another doubt; inactive means no such curve, though single readings can be large or run the other way.

What do the screens show for `CC1CCN(S(=O)(=O)c2ccc3nc(N4CCN(c5ccccc5)CC4)ccc3c2)CC1`?
Pf growth 96h: 10.4µM*; Shiga inhibitor: 16.5; CHX counter: -6.8; Pf growth 48h: -2.6%; NS1 function inh: -1.7%

Results for Cc1cc(C)nc(S/C=C/C(=O)c2ccc(F)cc2)n1 ?
Pf growth 96h: -19.2%; Shiga inhibitor: 68.0*; CHX counter: 36.6*; Pf growth 48h: inconclusive; NS1 function inh: -5.6%

What do the screens show for `CCN1C(=O)[C@@H]2[C@@H](c3ccc(-c4ccc(Cl)c(Cl)c4)c(OC)c3)N3CCCC[C@@]3(C(=O)OC)[C@@H]2C1=O`?
Pf growth 96h: inconclusive; Pf growth 48h: 2.62µM*

How did COc1ccc(S(=O)(=O)N(C)CC(=O)NCCN2CCOCC2)cc1C do in these assays?
Pf growth 96h: 63.9%; Shiga inhibitor: -10.7; CHX counter: -6.2; Pf growth 48h: 13.1%; NS1 function inh: -2.8%

What do the screens show for `Cc1ccc(-c2csc3ncnc(Cl)c23)cc1`?
Pf growth 96h: 2.62µM*; Shiga inhibitor: 17.0; CHX counter: -2.9; Pf growth 48h: 1.47µM*; NS1 function inh: -18.8%

How did COc1ccc(N(C)S(=O)(=O)c2cccc(C(=O)Nc3ccc4c(c3)OCCO4)c2)cc1 do in these assays?
Pf growth 96h: inconclusive; Shiga inhibitor: 18.8; CHX counter: 9.7; Pf growth 48h: inconclusive

Results for C/C=C1\C(OC2OC(CO)C(O)C(O)C2O)OC=C(C(=O)OC)C1CC(=O)OCC1C(C)C(OC(=O)CC2C(C(=O)OC)=COC(OC3OC(CO)C(O)C(O)C3O)/C2=C\C)CC1C(CO)CO (centres undefined) ?
Pf growth 96h: 29.3%; Shiga inhibitor: -13.2; CHX counter: 5.2; Pf growth 48h: 44.5%; NS1 function inh: -2.4%

Results for Cc1ccc(S(=O)(=O)NC2CCCCC2)c(C)c1NS(C)(=O)=O ?
Pf growth 96h: 28.8%; Shiga inhibitor: -13.0; CHX counter: -4.2; Pf growth 48h: 26.0%; NS1 function inh: -9.1%

What do the screens show for `CCOC(=O)N1CCN(S(=O)(=O)N2CCCC(C(=O)NCc3ccc(F)cc3)C2)CC1` (centres undefined)?
Pf growth 96h: inconclusive; Shiga inhibitor: -3.8; CHX counter: -1.8; Pf growth 48h: -1.1%; NS1 function inh: inconclusive

Results for O=C(COc1ccc(F)cc1)N1CCC(Cc2ccccc2)CC1 ?
Pf growth 96h: -10.5%; Shiga inhibitor: 52.3; CHX counter: 14.4*; Pf growth 48h: inconclusive; NS1 function inh: -2.3%

Results for CN(c1ccccc1)S(=O)(=O)c1ccc(NC(=O)c2nc(S(C)(=O)=O)ncc2Cl)cc1 ?
Pf growth 96h: 0.0%; Shiga inhibitor: -22.8; CHX counter: -18.1; Pf growth 48h: 16.8%; NS1 function inh: -15.8%

What do the screens show for `CCOC(=O)c1c(C)nc2sc3c(c2c1-c1ccc(OC)cc1)NC(c1ccc(OC)cc1)NC3=O` (centres undefined)?
Pf growth 96h: 2.62µM*; Shiga inhibitor: -14.6; CHX counter: -3.6; Pf growth 48h: inconclusive; NS1 function inh: 3.4%

Results for Nc1nc(Nc2ccccc2F)sc1C(=O)c1ccccc1 ?
Pf growth 96h: 17.4%; Shiga inhibitor: 57.3*; CHX counter: 50.3*; Pf growth 48h: 3.1%; NS1 function inh: -41.5%

What do the screens show for `[N-]=[N+]=NC[C@H](c1ccccc1)N1CCN(Cc2ccccc2)CCC1=O`?
Pf growth 96h: inconclusive; Shiga inhibitor: -4.6; CHX counter: -1.0; Pf growth 48h: 0.0%; NS1 function inh: 7.8%

Results for Fc1ccc(NC(=S)Nc2cccc3ccccc23)cc1F ?
Pf growth 96h: -25.7%; Shiga inhibitor: 45.1*; CHX counter: 45.6*; Pf growth 48h: inconclusive; NS1 function inh: 21.5%

Results for CC[C@H](C)[C@H](NC(=O)[C@H](C)NC(=O)[C@H](Cc1cnc[nH]1)NC(=O)[C@@H]1CCCN1C(=O)CNC(=O)[C@H](CC(C)C)NC(=O)[C@H](CC(C)C)NC(=O)[C@H](Cc1ccc(O)cc1)NC(=O)CNC(=O)[C@H](C)NC(=O)[C@H](CO)NC(=O)[C@H](CC(N)=O)NC(=O)[C@H](CC(C)C)NC(=O)[C@@H](NC(=O)[C@H](Cc1c[nH]c2ccccc12)NC(=O)CN)[C@@H](C)O)C(=O)N[C@@H](CC(=O)O)C(=O)N[C@@H](CC(N)=O)C(=O)N[C@@H](Cc1cnc[nH]1)C(=O)N[C@@H](CCCNC(=N)N)C(=O)N[C@@H](CO)C(=O)N[C@@H](Cc1ccccc1)C(=O)N[C@@H](CO)C(=O)N[C@@H](CC(=O)O)C(=O)N[C@@H](CCCCN)C(=O)N[C@@H](Cc1cnc[nH]1)C(=O)NCC(=O)N[C@@H](CC(C)C)C(=O)N[C@H](C(N)=O)[C@@H](C)O ?
Shiga inhibitor: -9.4; CHX counter: -9.3

How did CN(CCCC(=O)NCc1ccc2c(c1)OCO2)S(=O)(=O)c1ccc([N+](=O)[O-])cc1 do in these assays?
Pf growth 96h: 3.0%; Shiga inhibitor: -1.0; CHX counter: 2.0; Pf growth 48h: inconclusive; NS1 function inh: 4.2%

Results for CCCCOC(=O)c1sc2nc(N3CCOCC3)c3c(c2c1N)CC(C)(C)OC3 ?
Pf growth 96h: -0.4%; Shiga inhibitor: -3.4; CHX counter: -2.1; Pf growth 48h: 45.4%; NS1 function inh: 0.2%

What do the screens show for `Cc1ccc(-c2csc(NC(=O)c3ccco3)n2)cc1C`?
Pf growth 96h: 0.586µM*; Shiga inhibitor: 148.6*; CHX counter: 33.8*; Pf growth 48h: 20.5%; NS1 function inh: -68.9%

What do the screens show for `Clc1cccc(/C=N/Nc2nnc(Cl)c3ccccc23)c1`?
Pf growth 96h: inconclusive; Shiga inhibitor: 61.6*; CHX counter: 19.2; Pf growth 48h: inconclusive; NS1 function inh: -10.9%

How did CCOc1ccc(Br)cc1S(=O)(=O)Nc1ccc(N2CCOCC2)cc1 do in these assays?
Pf growth 96h: inconclusive; Shiga inhibitor: -17.7; CHX counter: -4.1; NS1 function inh: -6.8%
